This is an account of results in PubChem BioAssay (NCATS).

Results filed as inconclusive are left out. Entries that show only a call come without a potency. Values without a mark were called inactive. Activity calls are given as the source filed them. Calls come from the whole dose curve; as a rule, active = well fitted cell-killing curve with a large enough effect; inconclusive = small, poorly fitted or top-dose-only effect, or effect the other way; inactive = no such curve, though single readings can be large or run the other way.
Potency is the fitted concentration of half-maximal effect.

The nature of the assay: Viability qHTS for spleen associated tyrosine kinase inhibitor (SYKi) naive MV4-11 cells (AID 1963823). Note: nearly all actives have a fitted effect of over 40% in size. The following applies: MV4-11 AML viability, CellTiter-Glo luminescence, 72 h; series mostly up to 45 µM. An outline of the steps:
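Read-out: CellTiter-Glo luminescence. Exposure: 72 hr, 37 C, 5% CO2, 95% humidity. Cells: MV4-11 without SYK inhibitor history, 500/well, qHTS format.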
Background: Quantitative high-throughput screening tests each substance at several concentrations.
Turning to `C=CC1(C)CC2CCC3C(C)(C(=O)O)CCCC3(C)C2=CC1=O` (centres undefined), the Potency result was “inactive”.
For `CC12CCC(OC3OC(CO)C(O)C(OC4OC(CO)C(O)C(O)C4O)C3O)CC1=CCC1C2CCC2(C)/C(=C3/COC(=O)C3)CCC12O` (centres undefined), the Potency result was “inactive”.
As to `O=C1O[C@H](C(O)CO)C(=O)C1=O` (some centres undefined), the Potency result was “inactive”.
With `OCc1ccc(O[C@@H]2O[C@H](CO)[C@@H](O)[C@H](O)[C@H]2O)cc1`, the Potency result is “inactive”.
As to `CC(C)S(=O)(=O)N[C@H]1CCOC[C@@H]1c1ccc(-c2ccc(C#N)s2)cc1`, the Potency result was “inactive”.
With `CC(=O)O[C@@H]1[C@H](O[C@@H]2O[C@H](CO)[C@@H](O)[C@H](O)[C@H]2O)[C@@H](O[C@@H]2O[C@@H](C)[C@H](O)[C@@H](O[C@@H]3O[C@H](CO)[C@@H](O)[C@H](O)[C@H]3O)[C@H]2O)[C@H](OC(=O)C23CCC4(C)C(=CCC5C6(C)CC(O)C(O[C@@H]7O[C@H](C(=O)O)[C@@H](O)[C@H](O)[C@H]7O)C(C)(C(=O)O)C6CCC54C)C2CC(C)(C)CC3O)O[C@@H]1C` (some centres undefined), the viability (% of control) is 92% [at 9.25 µM].
Consider `CC1(C)CCC2(C(=O)OC3OC(COC4OC(CO)C(O)C(O)C4O)C(O)C(O)C3O)CCC3(C)C(=CCC4C5(C)CCC(OC6OCC(O)C(O)C6O)C(C)(C)C5CCC43C)C2C1O` (centres undefined), for which the viability (% of control) is 56.1% [at 9.25 µM].
Turning to `O=C(NCC(=O)N1CCCC1)Nc1ccc2ccccc2c1`, the Potency was 5.8 µM (active).
With `CCCCCOC(=O)Nc1nc(=O)n(C2O[C@H](C)[C@@H](O)[C@H]2O)cc1F` (some centres undefined), the Potency entry was “inactive”.
